For part of these data: Entries with a potency or affinity are not part of this list. Activity calls are given as the source filed them.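 Rule for the calls, unless noted: active = fitted half-maximal concentration within the tested range, moderate curve steepness, significant signal drop, and little compound fluorescence or bead-linkage interference; inactive = the rest.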

For test [1], the target named is Cell division control protein 42 homolog (Homo sapiens) (UniProt P60953). As to the kind of experiment: inhibition of fluorescent GTP binding to constitutively active Cdc42 – biochemical, multiplex bead flow cytometry, Bodipy-FL-GTP, dose response (AID 1333;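 active = fitted half-maximal concentration within the tested dose range, moderate curve steepness, a statistically real signal drop, and little compound fluorescence or tag-binding interference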).
Cell division control protein 42 homolog (Homo sapiens), sequence (P60953 whole entry, looked up): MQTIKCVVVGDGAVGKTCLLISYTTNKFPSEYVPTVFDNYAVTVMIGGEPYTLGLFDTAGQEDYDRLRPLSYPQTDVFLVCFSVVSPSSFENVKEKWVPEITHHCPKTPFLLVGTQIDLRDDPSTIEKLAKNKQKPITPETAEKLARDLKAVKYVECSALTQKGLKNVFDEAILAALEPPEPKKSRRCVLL
Test [2] has the same target. As to the kind of experiment: inhibition of fluorescent GTP binding to wildtype Cdc42 – biochemical, multiplex bead flow cytometry, Bodipy-FL-GTP, dose response (AID 1334). The conditions noted are these: bead-based flow cytometry, Bodipy-FL-GTP binding to GST-Cdc42; at 100 µM (top of the series) unless noted. For orientation: A flow cytometer gives signals particle by particle.

Test [3] has as its target GTPase HRas (Homo sapiens) (UniProt P01112). As to the kind of experiment: Ras wt fluorescent GTP loading blockade – biochemical, wildtype, multiplex bead flow cytometry, dose response (AID 1335;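 active = fitted half-maximal concentration within 10 nM to 100 µM, steepness 0.5 to 2, significant signal drop, low assay interference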). The settings on record: bead-based flow cytometry, Bodipy-GTP binding to GST-Ras; at 100 µM (top of the series) unless noted.
Test [4] has as its system Ras-related protein Rab-7a (dog), GTP binding. As to the kind of experiment: blockers of fluorescent GTP binding to Rab7 – biochemical, wildtype, multiplex bead flow cytometry, dose response (AID 1336; call rule not given here).
For test [5], the target named is Ras-related C3 botulinum toxin substrate 1 (Homo sapiens) (UniProt P63000). Kind of test: inhibition of wildtype Rac1 nucleotide loading – biochemical, multiplex bead flow cytometry, dose response (AID 1340;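 active = dose curve with midpoint inside tested range, moderate steepness, plateau gap beyond fit error, low compound glow and bead-link interference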). The conditions noted are these: GST-Rac1 beads, Bodipy-FL-GTP binding; at 100 µM (top of the series) unless noted.
The target in test [6] is GTPase HRas (Homo sapiens) (UniProt P01112). Kind of test: blockade of GTP loading onto mutant Ras – biochemical, activated mutant, multiplex bead flow cytometry, dose response (AID 1341;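 active = dose-response curve with midpoint inside the tested range, moderate steepness, significant amplitude and little compound fluorescence or bead-attachment interference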;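 note: GST-tagged constitutively activated Ras mutant immobilized on beads and multiplexed with other GTPases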).
GTPase HRas (Homo sapiens), sequence (P01112 whole entry, looked up): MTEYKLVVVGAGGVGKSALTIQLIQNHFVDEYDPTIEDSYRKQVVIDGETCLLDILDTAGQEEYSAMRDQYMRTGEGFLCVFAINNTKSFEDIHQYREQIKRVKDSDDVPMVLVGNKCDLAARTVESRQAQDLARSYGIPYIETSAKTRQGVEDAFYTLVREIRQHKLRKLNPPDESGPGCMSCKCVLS

Consider `CCOc1ccc(C2=Nn3c(nnc3-c3ccco3)SC2)cc1`, for which the compound was called inactive in test [1], in test [4] and in test [6]. In test [2], this compound came in with a fluorescence, percent of control (lower = inhibition) of 33.2%. In test [3], this compound had a GTP binding, percent of control of 75.2%. For the same compound, in test [5], the GTP binding signal, raw median fluorescence (lower = inhibition) (MCF (arbitrary fluorescence units)) amounted to 179.

`Cc1ccc(C(=O)O)c(OCCc2c(C)cccc2C)n1`: the outcome in test [1], in test [4] and in test [6] was inactive. The same compound yielded a fluorescence, percent of control (lower = inhibition) in test [2] of 64.4%. Also, in test [3], the GTP binding, percent of control amounted to 224%. The GTP binding signal, raw median fluorescence (lower = inhibition) (MCF (arbitrary fluorescence units)) in test [5] was 57.

Regarding `O=C(C#Cc1ccc(-c2ccccc2)cc1)c1ccc([N+](=O)[O-])cc1`, the compound was classed as inactive in test [1], in test [4] and in test [6]. Further, the fluorescence, percent of control (lower = inhibition) in test [2] was found to be 44.5%. In test [3], this compound yielded a GTP binding, percent of control of 196%. In test [5], this compound yielded a GTP binding signal, raw median fluorescence (lower = inhibition) (MCF (arbitrary fluorescence units)) of 51.8.

With `O=C(O)c1nnn(Cc2ccc(Br)cc2)c1C(=O)O`, the call in test [1], in test [4] and in test [6] was inactive. In addition, the fluorescence, percent of control (lower = inhibition) in test [2] is 58.8%. The compound also registered a GTP binding, percent of control in test [3] of 80.4%. Also, the GTP binding signal, raw median fluorescence (lower = inhibition) (MCF (arbitrary fluorescence units)) in test [5] is 30.6.

`O=C(O)c1cccnc1Oc1ccc2c(c1)OCO2`: the compound was classed as inactive in test [1], in test [4] and in test [6]. In test [2], this compound had a fluorescence, percent of control (lower = inhibition) of 76.8%. For the same compound, in test [3], the GTP binding, percent of control is 92%. In test [5], this compound registered a GTP binding signal, raw median fluorescence (lower = inhibition) (MCF (arbitrary fluorescence units)) of 55.2.

With `COc1cccc(N=Nc2c(N)[nH]n3c(=O)c4c(nc23)CCCC4)c1`, the compound was called inactive in test [1], in test [4] and in test [6]. In test [2], this compound showed a fluorescence, percent of control (lower = inhibition) of 29.6%. For the same compound, in test [3], the GTP binding, percent of control was 66.9%. The GTP binding signal, raw median fluorescence (lower = inhibition) (MCF (arbitrary fluorescence units)) in test [5] came out at 151.

Take `O=C(/C=C/c1c(Cl)nc2ccccn12)N1CCCCC1`: the outcome in test [1], in test [4] and in test [6] was inactive. Also, the fluorescence, percent of control (lower = inhibition) in test [2] amounted to 33.3%. Besides, the GTP binding, percent of control in test [3] was 80.9%. The compound further registered a GTP binding signal, raw median fluorescence (lower = inhibition) (MCF (arbitrary fluorescence units)) in test [5] of 245.

As to `CCC(OC(=O)c1cc2sccc2n1C)C(=O)NCc1ccco1` (stereo not given), the result in test [1], in test [4] and in test [6] was inactive. In test [2], this compound displayed a fluorescence, percent of control (lower = inhibition) of 54.2%. In test [3], this compound came in with a GTP binding, percent of control of 63%. In addition, the GTP binding signal, raw median fluorescence (lower = inhibition) (MCF (arbitrary fluorescence units)) in test [5] turned out to be 212.

As to `O=C(CSc1ncnc2scc(-c3ccccc3)c12)N1CCN(Cc2ccc3c(c2)OCO3)CC1`, the call in test [1], in test [4] and in test [6] was inactive. In test [2], the fluorescence, percent of control (lower = inhibition) was 45.2%. This compound registered a GTP binding, percent of control in test [3] of 63.6%. This compound also registered a GTP binding signal, raw median fluorescence (lower = inhibition) (MCF (arbitrary fluorescence units)) in test [5] of 196.

Regarding `O=C(C[n+]1cccc2ccccc21)c1ccc(NC(=O)c2ccccc2)cc1`, the compound was classed as inactive in test [1], in test [4] and in test [6]. This compound also gave a fluorescence, percent of control (lower = inhibition) in test [2] of 75.8%. Also, in test [3], the GTP binding, percent of control was determined as 123%. In test [5], this compound came in with a GTP binding signal, raw median fluorescence (lower = inhibition) (MCF (arbitrary fluorescence units)) of 332.

On to `Cc1ccc(-c2nnc(-c3ccccc3S(=O)(=O)Cc3ccc(Cl)cc3)o2)cc1`, for which the compound was called inactive in test [1], in test [4] and in test [6]. In test [2], the fluorescence, percent of control (lower = inhibition) is 90.3%. The GTP binding, percent of control in test [3] amounted to 165%. In addition, the GTP binding signal, raw median fluorescence (lower = inhibition) (MCF (arbitrary fluorescence units)) in test [5] stood at 184.

For the compound `O=C(Nc1ccccc1C(=O)N1CCOCC1)C1CCC(=O)N1C1CCCC1` (stereo not given), the result in test [1], in test [4] and in test [6] was inactive. Besides, in test [2], the fluorescence, percent of control (lower = inhibition) was found to be 51.3%. In test [3], the GTP binding, percent of control turned out to be 62.7%. In test [5], this compound yielded a GTP binding signal, raw median fluorescence (lower = inhibition) (MCF (arbitrary fluorescence units)) of 210.

As to `CCN(CC)c1ccc(/C=C(/C#N)c2nc3ccc(C)cc3[nH]2)c(OC(C)C)c1`, the call in test [1], in test [4] and in test [6] was inactive. Besides, in test [2], the fluorescence, percent of control (lower = inhibition) stood at 96.1%. Moreover, in test [3], the GTP binding, percent of control turned out to be 108%. For the same compound, the GTP binding signal, raw median fluorescence (lower = inhibition) (MCF (arbitrary fluorescence units)) in test [5] turned out to be 264.

For `Cc1cc2ccccn2c1C(=O)c1ccc(NN)c([N+](=O)[O-])c1`, the result in test [1], in test [4] and in test [6] was inactive. Further, in test [2], the fluorescence, percent of control (lower = inhibition) turned out to be 35.2%. Besides, the GTP binding, percent of control in test [3] was determined as 83.1%. For the same compound, the GTP binding signal, raw median fluorescence (lower = inhibition) (MCF (arbitrary fluorescence units)) in test [5] stood at 240.

With `CCN(CC)c1ccc2c(c1)oc(=O)c1c(Cl)cc(=O)oc12`, the outcome in test [1], in test [4] and in test [6] was inactive. This compound gave a fluorescence, percent of control (lower = inhibition) in test [2] of 29%. Further, the GTP binding, percent of control in test [3] is 72.6%. For the same compound, in test [5], the GTP binding signal, raw median fluorescence (lower = inhibition) (MCF (arbitrary fluorescence units)) amounted to 226.

(Values after PubChem BioAssay.)
